# Whole data set: some 25,000 sequences, median “ln(normalized median fluorescence intensity)” near 9.7, cut for the highest 2% near 11. This excerpt belongs to a sample that is enriched for the highest values.
# System: PfAP2-HC AP2 domain (GST-tagged)
# Assay: gcPBM binding intensity (ln(normalized median fluorescence intensity)); higher = stronger DNA binding
# Method in brief: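 For binding intensity, the highest Masliner-normalised natural-log median intensity across replicate spots of either probe orientation was taken. Protein bound to the array was stained with Alexa488 anti-GST antibody and scanned at 488 nm. The protein, GST-tagged P. falciparum DNA-binding domains from E. coli at about 25 μg on average, had been applied for 1 h to an Agilent 4 × 180k array of primer-extended double-stranded 36-bp intergenic genomic probes and negative controls.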
row,Sequence,gcPBM binding intensity (ln)
1,CACATACACATACAAACACACATTATATATATATAT [CACACA_site8460],10.4
2,ATATATATAAAACACACACACAAAAAAAATAAAGAC [CACACA_site117],11.2
3,AATACATACAGACACACACACACATATAAATAAATA [CACACA_site7642],11.6
4,AAAACAAATGCTTAAAGTACTTATTATTTTTCTTTT [XGTACX_site6324],9.57
5,TAAGATATAAAAAATGTGCACATTAAAGTATTAATT,9.86
6,AACAGACAGAAACACACACACATATATATATATATA [CACACA_site3394],10.8
7,AAAATGAACAAACACACACACATATATATATATATA [CACACA_site2403],11.2
8,AAGCATACATCAAGCACACACACACCCACAGAGACA [CACACA_site4362],10.5
9,AAAATATAATATAATGCACACATAAAAAAAAAAAAA [CACACA_site7989],9.84
10,AATAAATATAAATACACACCCATATAAATATAAATA [CACACA_site7264],10.1
11,GATGATACGATTATCACACATTTATACTTTCTACAT [CACACA_site5669],9.85
12,AATATTTATAAATTTACACACACACCCGTGAACATA [CACACA_site1910],10.2
13,AGATACAAGCACTATAGTACACATACTAAAAATATA [XGTACX_site5849],9.73
14,CCAATTCAAATATGCACACAAATTTGAAAACGATTA [CACACA_site3607],9.71
15,TGTTAATTAAAACATCATTAATATTATTAAAAATAC [XGTACX_negctrl_site509],9.36
16,TTTCCCTTGTTGTAAACATGCACAATATTTAGGTAT [TGCATGCA_site49],9.75
17,CATATATAAAAAAACACACACATATATATATATATA [CACACA_site1195],10.2
18,TAAACACCCATATAAACACACATATAAACACCCATA [CACACA_site5382],10.3
19,AAAAAAAAAAAACACACACACACATTCAATATAAAA [CACACA_site40],10.4
20,ATATATAACGTGCACACACACATTTACGTATGAATA [CACACA_site6948],10
21,TGATTATACGCACGCGCACACACAACCAAAAAAAAA [CACACA_site3537],10.2
22,CATATACACGAACACACACACACACGCACAAAAAAA [CACACA_site6376],10.6
23,ATTATATATATTTATGCACACAAAATATATTATATA [CACACA_site9244],9.64

row,Sequence,gcPBM binding intensity (ln)
1,AAAAAAAAAAAAAACACACACACAAATACAAATACA [CACACA_site414],11.5
2,TATAGCAAAAAATTTACACACATGTTTTTTCTATAC [CACACA_site325],9.9
3,ATTAAACATACATATACACACACACCCACCCACCCA [CACACA_site8057],11
4,ATATTTATTTATAATTGTACTAATAATATATTTTAA [XGTACX_site587],9.51
5,CATATATAAAAAAACACACACATATTTATATTTATA [CACACA_site6682],10.3
6,TATTTTGTCATAGAACGTACTTATAAATATTTTTTT [XGTACX_site8424],9.5
7,CACATATATACACATACACACACACCCATACACCCA [CACACA_site8505],11
8,AATGGAAAATTATTAACACACACATATAAATATATA [CACACA_site7899],10.1
9,TAATAAAACATATATACACACATTATAAATACATAT [CACACA_site5014],10
10,TATTAATACAGACACACACACACACCCAATAAAATA [CACACA_site243],10.8
11,AATAGTCGGGTGCATACACACCTTAAATATAATATA [CACACA_site8271],9.57
12,GATAACATAATATGTTGTACATAAAAATTTTTATCA [XGTACX_site1969],9.62
13,TATACCTATAGACACACACACATATAGATTTATATA [CACACA_site7124],11.1
14,TTTTTTTAAAACAAAAAAAAAAAAAAAAAAAAAAAA [TGCATGCA_negctrl_site418],8.22
15,TAAAAAGGAAAACACACACACACATATATATATATA [CACACA_site3588],11.4
16,ATAAACATATCAATATGTACATATTTTTGTTTGTAT [XGTACX_site7018],9.77
17,ATACAATAATATAAATGTACAAATTATATCTTAATT [XGTACX_site6004],9.62
18,ATGAAAAAATTTATATGTACTTAAAATATAATCATA [XGTACX_site1228],9.33
19,CGCGCACCCAGACACACACACACACCCATATATATA [CACACA_site2203],10.6
20,ACATCAAGCGGACACACACACACACCGACAGACACA [CACACA_site4361],10.9
21,AACTCTTAGAATGACGGTACAGTATAATAGGTGAAC [XGTACX_site7163],9.69
22,AATTTCTACTATTGTATGCACTTTCATACATACATA [GTGCAC_site9924],9.92
23,AAAAAAAAAAAACACACACACAAAATAAACAAACAA [CACACA_site2721],10.5

row,Sequence,gcPBM binding intensity (ln)
1,AAAAAAAAAAAATTCACACACATATAAAAAATTAAG [CACACA_site728],10
2,TAAATATATAAATACACACAAACATACATATATATA [CACACA_site4050],10.1
3,ATGTCCTATATTAGTACACACATGAAAATATAAATA [CACACA_site7497],9.66
4,TATTTTTTTCTTACTACACACATATATATGCTTTCC [CACACA_site4058],10
5,TTATAATTATATACATGTACATATAATACATATATA [XGTACX_site8904],9.46
6,TTCACTAATAAATACGCACACATATACAGATATATA [CACACA_site4887],9.94
7,GTTACACCAACAAACACACACACACCCACCCACAAA [CACACA_site2427],10.6
8,AAAAAAACACACACATATATATATATATATATATAT [GTGCAC_negctrl_site498],10.3
9,TTTTTTATATATGTGTGTGTGTGTGTGTCAAGTTTA [GTGCAC_negctrl_site460],11.1
10,CAAAGATATATAAACACACAAATATAACATATATAC [CACACA_site7395],9.99
11,AAAAAACACGGACACACACACATATACATACATACA [CACACA_site5470],10.6
12,GTGTAATTTATTGTGTTGCACTTTTTTTTTTTTTTT [GTGCAC_site9644],9.84
13,TTAAAAAAAAAACACACACACATACACATATATATA [CACACA_site3299],11.1
14,ATATTACACATATATGCACACATTGTAGTTATTTAT [CACACA_site8843],9.99
15,AAAAAAAACAGACACACACACACATATACATACATA [CACACA_site2665],11.5
16,CATAAAATATAAAACACACACACATATATATATATA [CACACA_site223],10.7
17,TAATTTTTATTCAGTTCACACACGCTTTAATATTAT [CACACA_site9147],9.94
18,TAAAGTATTACAACCACACACACACCCATATATTAT [CACACA_site4159],11.1
19,ATATACTTTTTTTTTTTTTTTTTAACGTTATTTATG [CACACA_negctrl_site1277],9.64
20,CACAGACACGGACACACACACACACCCATATATATA [CACACA_site4354],11.3
21,AATATCTAAATAAAGTGTACTTACCTTATTAATTAT [XGTACX_site2276],9.64
22,AAACCGTGGGAGCACACACACACACCCACCCATATA [CACACA_site332],10.4
23,ATATAAATAATATAAATACACACTAAAAAAAATATA [CACACA_site542],9.84

row,Sequence,gcPBM binding intensity (ln)
1,ATAGTATAACAGCAATGTACACATATTTGTGTATAT [XGTACX_site7899],10
2,TTTTTGTTATATAAAGTGCAGTGACAAGCAGTTTAA,9.56
3,AAAAAAAAAAAACACACACACACACCGACAAAATAT [CACACA_site8411],10.8
4,TGTATTTATTAATGTACACACATGCGTATGTTCGTT [CACACA_site5892],9.96
5,CTAGCAAATACATACACACACACACCGATACATATA [CACACA_site9164],10.7
6,AAAAAAAAAAAACACACACACACACCCATATACATA [CACACA_site2664],11
7,TATATATTAAAAATAGTGCAAAATAATATATATATA [GTGCAC_site9716],9.82
8,TATATATATATATATACACACATATATATATTTATA [CACACA_site627],10.2
9,GACAATAAAAAGAAAAGTACATATATAAATTAACCA [XGTACX_site7858],9.65
10,TGCACCCACCAACACACACACAACTAAAAAATAATG [CACACA_site2566],10.5
11,AGTATACGCAAACACACACACACAAAAAAAAAAAAA [CACACA_site426],11.2
12,CAAATACATGGACACACACACATATACAGATATATA [CACACA_site5854],10.9
13,ATATAATATATATATAAACACACAAAAAAAATTATA [CACACA_site8434],9.97
14,TCATTCATATGTTACACACACACACCCACATAAAAA [CACACA_site3245],11.2
15,AAAAAAAAAAAGCACACACACATATGAGTATATATA [CACACA_site4683],10.3
16,AAAAATAAAGGGTGTGCACACAAAAATATATATATA [CACACA_site1727],11
17,AAAGGATATAGACACACACACACATATATATATATA [CACACA_site2200],11.4
18,ATATATATATATATAACACACGCAAAAAAATTAAAT [CACACA_site8395],10.1
19,GAATATTAAACAAACACACACACATATATATATATA [CACACA_site3382],10.7
20,AATAGATATATAAATACACACAAACATACCTATATA [CACACA_site7823],10.6
